# Measurements taken from PubChem BioAssay (NCI).
# The panel holds about 83,000 compounds, 20% with a hit somewhere; the sample as a whole holds those more often.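 Assay: single dose, 48 h. Readout: percent growth (0 = no net growth; negative = cell death). Active: <10.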 A number with no mark means an inactive call. Activity calls are given as the source filed them.
# Tests used:
# Test in all cases: NCI-60 one-dose screen, 48 h (100 = growth as untreated, 0 = no growth, -100 = all killed)
# Conditions in all cases: 10 µM unless noted
# SK-MEL-2 melanoma = test system: SK-MEL-2 melanoma
# EKVX NSCLC = test system: EKVX NSCLC
# SN12C renal = test system: SN12C renal
# UO-31 renal = test system: UO-31 renal
# TK-10 renal = test system: TK-10 renal
# ACHN renal = test system: ACHN renal
# CAKI-1 renal = test system: CAKI-1 renal
# A498 renal = test system: A498 renal
# CCRF-CEM leukemia = test system: CCRF-CEM leukemia
# MOLT-4 leukemia = test system: MOLT-4 leukemia
# SR leukemia = test system: SR leukemia
# RPMI-8226 leukemia = test system: RPMI-8226 leukemia
# OVCAR-8 ovarian = test system: OVCAR-8 ovarian
# OVCAR-5 ovarian = test system: OVCAR-5 ovarian
# OVCAR-4 ovarian = test system: OVCAR-4 ovarian
# SK-OV-3 ovarian = test system: SK-OV-3 ovarian
# IGROV1 ovarian = test system: IGROV1 ovarian
# OVCAR-3 ovarian = test system: OVCAR-3 ovarian
# HS 578T breast = test system: HS 578T breast
# NCI/ADR-RES ovarian = test system: NCI/ADR-RES ovarian
Compound,growth (SK-MEL-2 melanoma) [%],growth (EKVX NSCLC) [%],growth (SN12C renal) [%],growth (UO-31 renal),growth (TK-10 renal),growth (ACHN renal),growth (CAKI-1 renal),growth (A498 renal),growth (CCRF-CEM leukemia),growth (MOLT-4 leukemia),growth (SR leukemia),growth (RPMI-8226 leukemia),growth (OVCAR-8 ovarian),growth (OVCAR-5 ovarian),growth (OVCAR-4 ovarian),growth (SK-OV-3 ovarian),growth (IGROV1 ovarian),growth (OVCAR-3 ovarian),growth (HS 578T breast),growth (NCI/ADR-RES ovarian)
CCOP(=O)(OCC)OC[C@]12CCC(C)(C)CC1C1=CC[C@@H]3[C@@]4(C)CCCNC(C)(C)[C@@H]4CC[C@@]3(C)[C@]1(C)CC2 (stereo not given in full),121,69.7,80.8,58.2%,90.4%,83.5%,53.7%,85.2%,28.1%,2.26% (active),-24.1% (active),-1.77% (active),90.2%,102%,80.9%,112%,44.5%,97.1%,88.7%,73.7%
O=C(CSc1nnc(-c2ccc(Cl)cc2)n1-c1ccccc1)Nc1ccccc1Cl,95.5,69.7,29.4,34.2%,85.1%,21.7%,74.6%,104%,76.7%,85.3%,20.5%,35.4%,67.2%,81.3%,8.39% (active),125%,52.3%,91.6%,58.8%,54.8%
Cc1ccc2c(n1)C(=O)C(Cl)=C(Nc1ccc(C(F)(F)F)cc1)C2=O,103,77.2,91.8,-85.2% (active),85.4%,-98.4% (active),44.4%,79%,2.47% (active),8.71% (active),10.5%,-8.81% (active),39.3%,110%,-96.4% (active),82.2%,-58.2% (active),-48.6% (active),94.1%,87.6%
O=C1CSC(c2cn(-c3ccccc3)nc2-c2ccc(Cl)cc2)N1c1ccccc1 (stereo not given),112,98.8,114,83.8%,118%,104%,92.3%,125%,103%,114%,109%,103%,104%,112%,110%,114%,114%,124%,108%,104%
C#Cc1cc(OC)c(C(=O)Nc2ccc(F)cc2C(=O)Nc2cccc(S(=O)(=O)C(F)(F)F)c2)cn1,45.1,13.9,17.1,-85.1% (active),66.6%,-57.4% (active),-11.4% (active),-18.2% (active),-23.5% (active),-32.9% (active),-42.7% (active),-44.1% (active),5.67% (active),-33.2% (active),27.8%,-70.5% (active),-51% (active),-30.2% (active),-19.7% (active),-29.1% (active)
Cn1cc(-c2cc3ncnc(Nc4ccc(CC(=O)Nc5nc(C(C)(C)C)cs5)cc4)c3s2)cn1,36.5,48,23.6,31.6%,44.7%,18.6%,7.53% (active),-4.34% (active),23.1%,16%,36.2%,38.8%,38.1%,84.3%,28.2%,26.2%,12%,62.3%,47.3%,101%
Cc1[nH]c(C(=O)Nc2ccccc2OCc2cccc(C(=O)NCCN)c2)cc1Cl,92.8,105,93.9,92.2%,98.9%,95.1%,90.2%,68.3%,27.4%,68.6%,-3.39% (active),89.6%,84.7%,97%,102%,101%,94.5%,109%,102%,99.4%
CS(=O)(=O)c1ccc(/C(=N/N=C(N)N)c2ccc(F)cc2)cc1,97.2,85.3,106,92.7%,92%,98%,51.4%,88.8%,74.9%,103%,24.1%,91.4%,98.4%,115%,101%,108%,110%,95.6%,93.4%,95.7%
NNc1nnc2nc(Nc3ccccc3)nc(Nc3ccc(S(N)(=O)=O)cc3)n12,111,99.4,98.8,82.2%,106%,106%,94.5%,102%,92.5%,105%,93.3%,99.4%,107%,103%,112%,113%,98.3%,110%,99.6%,99.6%
CC1CC(=O)C2=C(C1)Nc1ccc(Br)cc1CC2c1c[nH]c2ccc(Br)cc12 (stereo not given),37.3,41.2,53.6,50.9%,79.4%,48.6%,38.1%,19.7%,29.7%,35.8%,29.7%,42.8%,66.2%,82%,74.4%,77.3%,32.9%,42.1%,58%,26.6%
CC(Nc1ncnc2ccc(-c3cnc(N)nc3)cc12)c1ccccc1 (stereo not given),60.8,13.5,22.1,9.12% (active),-8.21% (active),16.9%,16.7%,11.5%,36.4%,30.3%,15.1%,28.2%,48%,28.7%,39.7%,27.3%,-13.4% (active),43.8%,5.98% (active),53%
NC1C2CCC1CN(c1cnc(C(=O)Nc3cc(F)cc4cccnc34)cn1)C2 (stereo not given),101,71.2,56.1,34.9%,91.2%,28.3%,38.5%,72.8%,25%,16.3%,5.29% (active),57%,86%,66.7%,18.5%,97.1%,16.3%,46.3%,68.8%,79.4%
Cn1cc(-c2nnc(N)nc2-c2c[nH]c3ccc(Br)cc23)c2cc(Br)ccc21,110,103,110,84.2%,78.7%,94.7%,85.9%,93.6%,108%,107%,78.4%,109%,104%,120%,98.6%,111%,107%,108%,91.4%,110%
Cc1ccc2c(n1)C(=O)C(Cl)=C(Nc1ccc(C#N)cc1)C2=O,104,93,98,16.2%,104%,-58.5% (active),76.5%,61.6%,3.83% (active),7.64% (active),15.3%,55.1%,91.5%,106%,-98.5% (active),106%,68.4%,4.24% (active),97.7%,98%
Nc1ncc(-c2ccc3ncnc(NCc4ccccc4)c3c2)cn1,71,23.5,29.5,15.1%,-7.11% (active),25.2%,17.4%,22.4%,42.3%,17.7%,42.2%,31.5%,54.3%,36.7%,57.8%,39.5%,-8.67% (active),45.9%,14.7%,69%
COc1cc(NC(=O)Nc2cccc(-c3cc(=O)c4c(OC)c(OC)c(OC)cc4o3)c2)cc(OC)c1OC,49.3,62.2,38.5,24.7%,64.9%,56.1%,35.4%,19.1%,35.4%,32.1%,54.5%,31.4%,38.4%,79.5%,65.5%,111%,34.5%,40.1%,17.1%,82.4%
